# Experimental data published in PubChem BioAssay (NCI).
# About 83,000 compounds went through this panel and 20% of them were active in at least one assay; those are over-represented in the sample as a whole.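 Treatment: one concentration, 48 hours, 96-well format. Scoring: percent growth, with anything below 10 considered active.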 Unmarked numbers belong to inactive results. Calls of active or inactive are those of the source.
# Tests used:
# Assay in all cases: NCI-60 one-dose screen, 48 h (100 = growth as untreated, 0 = no growth, -100 = all killed)
# Details in all cases: 10 µM
# NCI-H23 lung = system: NCI-H23 lung
# NCI-H226 lung = system: NCI-H226 lung
# HOP-62 NSCLC = system: HOP-62 NSCLC
# NCI-H460 lung = system: NCI-H460 lung
# HOP-92 NSCLC = system: HOP-92 NSCLC
# NCI-H522 lung = system: NCI-H522 lung
# A549/ATCC NSCLC = system: A549/ATCC NSCLC
# 786-0 renal = system: 786-0 renal
# COLO 205 colon = system: COLO 205 colon
# DU-145 prostate = system: DU-145 prostate
# K-562 leukemia = system: K-562 leukemia
# MALME-3M melanoma = system: MALME-3M melanoma
# MDA-MB-231 breast = system: MDA-MB-231 breast
# RXF 393 renal = system: RXF 393 renal
# SF-268 CNS = system: SF-268 CNS
# SF-295 CNS = system: SF-295 CNS
# SF-539 CNS = system: SF-539 CNS
# UACC-257 melanoma = system: UACC-257 melanoma
# M14 melanoma = system: M14 melanoma
SMILES,growth (NCI-H23 lung),growth (NCI-H226 lung),growth (HOP-62 NSCLC),growth (NCI-H460 lung),growth (HOP-92 NSCLC),growth (NCI-H522 lung),growth (A549/ATCC NSCLC),growth (786-0 renal),growth (COLO 205 colon),growth (DU-145 prostate),growth (K-562 leukemia),growth (MALME-3M melanoma),growth (MDA-MB-231 breast),growth (RXF 393 renal),growth (SF-268 CNS),growth (SF-295 CNS),growth (SF-539 CNS),growth (UACC-257 melanoma),growth (M14 melanoma)
CCOC(=O)c1cc(C(=O)c2ccc(OC)c(OC)c2)n2ccncc12,97.4%,101%,106%,106%,94.9%,74%,99.3%,106%,115%,102%,87.5%,112%,91.4%,106%,109%,102%,99.3%,102%,102%
Cc1c[nH]c(=O)n(Cc2nnc(CCC(=O)c3nc4ccccc4[nH]3)o2)c1=O,36.9%,31.7%,17.7%,9.27% (active),53.2%,12.7%,21.1%,28.7%,-32.7% (active),-35.3% (active),10.4%,47.8%,26.1%,-7.83% (active),36.6%,21.5%,-15.2% (active),81.4%,–
S=C(NCc1ccccc1)NCc1ccccc1,95%,97.8%,94.2%,103%,99.3%,82.4%,86.1%,96.6%,107%,107%,98.7%,95.3%,100%,101%,95.8%,95.8%,101%,81.9%,–
CN(C)CCOc1ccc(-c2nc3sccn3c2-c2ccnc(S(C)(=O)=O)n2)cc1,103%,102%,87.5%,103%,57%,106%,95%,105%,114%,112%,102%,112%,110%,113%,117%,103%,102%,101%,–
O=C(NCCCNS(=O)(=O)c1ccc(Cl)cc1)Nc1ccc(-n2cc(-c3ccncc3)c(-c3ccc(Cl)c(O)c3)n2)cc1,42%,41%,76.4%,13.7%,37.3%,40.6%,28.4%,1.59% (active),16.4%,46.6%,10.1%,37.6%,-19.3% (active),18.9%,49.1%,2.43% (active),47.9%,33.7%,18.1%
O=C1c2ccccc2C(=O)c2c1ccc(C(Br)Br)c2[N+](=O)[O-],4.98% (active),-1.88% (active),78.4%,75.2%,38.8%,64.1%,94.6%,21.1%,69.6%,59.4%,-7.68% (active),-17.5% (active),-21.4% (active),48.6%,19.1%,92.8%,90.2%,95.2%,36.6%
COc1ccc(NC(=O)C2CC3C=CC2C3)c([N+](=O)[O-])c1 (configuration not stated),96%,96.1%,100%,107%,81.9%,94.9%,93.8%,123%,115%,110%,88.9%,116%,93.3%,99.8%,102%,95.5%,98.6%,98.1%,130%
COc1ccc(/C(C#N)=C/c2cccc(OC)c2OC)cc1,80%,89%,88%,108%,86.4%,58.8%,67.5%,93.8%,88.8%,106%,33.3%,73.2%,83.3%,85.7%,92.5%,75.3%,94.6%,78%,86%
CCOC(=O)c1cc(C(=O)c2cc(OC)cc(OC)c2)n2nc(C)ccc12,37.2%,78.6%,48.4%,10.8%,13.9%,-10.9% (active),26.9%,34.4%,-11.5% (active),21.9%,10.3%,74.3%,52.6%,13.6%,62.4%,23.9%,3.84% (active),59.5%,11.4%
CC[C@@H]1NC(=O)[C@H]([C@H](O)[C@H](C)C/C=C/c2ccc(CN3C(=O)CCCC3=O)cc2)N(C)C(=O)[C@H](C(C)C)N(C)C(=O)[C@H](CC(C)C)N(C)C(=O)[C@H](CC(C)C)N(C)C(=O)[C@@H](C)NC(=O)[C@H](C)NC(=O)[C@H](CC(C)C)N(C)C(=O)[C@H](C(C)C)NC(=O)[C@H](CC(C)C)N(C)C(=O)CN(C)C1=O,68.8%,-22.8% (active),62.1%,71.2%,53.3%,23.5%,47.1%,67.1%,53.9%,64.1%,39.6%,83%,51.4%,17.3%,63.1%,39%,23.7%,20.8%,–
COc1cc2cc(Oc3ccc(NC(=O)Nc4cccc(C(F)(F)F)c4)cc3)c(C)nc2cc1OC,6.78% (active),-23.5% (active),25%,2.68% (active),-29.5% (active),-17.4% (active),3.09% (active),15.1%,-20.2% (active),26.7%,11.5%,7.22% (active),-8.32% (active),-13.1% (active),29.2%,-15% (active),11.7%,-14.5% (active),–
CN(C)CCCSc1ccccc1NC1=C(Cl)C(=O)C(Nc2ccccc2SCCCN(C)C)=C(Cl)C1=O,-43.4% (active),93.5%,118%,103%,79%,-78.2% (active),101%,42.9%,17.9%,87.4%,-18.8% (active),-28.8% (active),44.9%,45.8%,43.7%,101%,42.8%,85%,94.7%
COc1ccc(-c2nnc(SCC(=O)Nc3ccc(C(=O)/C=C/c4ccccc4)cc3)n2-c2ccccc2)cc1OC,80.8%,50.4%,102%,37.1%,78.4%,53.8%,51.9%,67.1%,56.1%,50.4%,37.2%,36.4%,73.4%,72.4%,84.8%,106%,0.289% (active),72.4%,–
OCC1OC(n2ccc3c(NO)ncnc32)C(O)C1O (configuration not stated),-56.3% (active),-10.3% (active),-21.6% (active),-27.7% (active),-16.3% (active),-30.1% (active),-10.9% (active),-7.13% (active),-91.1% (active),-16.6% (active),-11.4% (active),-69.2% (active),-20% (active),-32.7% (active),-14.3% (active),-15.4% (active),-44% (active),-57.3% (active),-89.7% (active)
CC(C)c1cc(N=O)cc(C(C)C)c1O,95.2%,102%,101%,103%,108%,97.7%,97%,104%,112%,119%,106%,110%,99.3%,110%,104%,102%,109%,94.8%,123%
COc1ccc(-c2cc(-c3ccccc3)nc(SCCCCCCC(=O)NO)n2)cc1,50.9%,72.3%,57.2%,36%,49.3%,18.8%,50.1%,79.8%,44.8%,60%,26.7%,20.3%,68.9%,22.1%,97.4%,67.4%,73.2%,49.5%,–
